Screens: PubChem, Broad Institute
An excerpt weighted towards active compounds, which were near 1.7% of everything screened.
Vif imaging = HIV Vif inhibition. 340,000 tested, 0.35% active. inhibition, % at 7.49 µM. AID 602346. HEK293T cells, Vif self-association by quenched fluorescence, imaging, 24 h; in the data active = inhibition above about 50%, passing the limit was not always enough
FGF22 binding = shifts melting point of recombinant human FGF22; Q9HCT0; recombinant FGF22 thermal shift, SYPRO orange fluorescence; percent of sucrose octasulfate shift, DMSO zero; activity (Tm shift, normalised), % at 9.99 µM; 340,000 tested, 1.5% active;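 active = mean Tm shift, scaled 0 neutral to 100 positive control, at about 1.3% or above, every replicate too, limit read from the data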
Target sequence (Q9HCT0 whole entry, looked up): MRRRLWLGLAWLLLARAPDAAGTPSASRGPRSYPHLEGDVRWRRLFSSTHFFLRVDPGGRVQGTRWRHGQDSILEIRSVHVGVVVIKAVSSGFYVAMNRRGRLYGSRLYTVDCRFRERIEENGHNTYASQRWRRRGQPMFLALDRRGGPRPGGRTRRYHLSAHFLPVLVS
CFTR F508del cor = CFTR F508del correction in bronchial cells. CFBE cells, YFP halide quenching; stimulated with forskolin plus potentiator P3; % fluorescence drop versus neutral controls. activity (quench increase), % at 7.58 µM. 350,000 tested, 0.36% active;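 active = mean added fluorescence quench of at least 8% versus neutral control, with both replicates also reaching 8%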;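 also: cells transiently co-express mutant CFTR-F508del with the halide-sensitive YFP; corrector assay measuring rescue of mutant channel to the surface after 24 h compound exposure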
Numbers without * were called inactive; / = no result given.

SMILES	Vif imaging	FGF22 binding	CFTR F508del cor
C[C@@H]1CN([C@H](C)CO)C(=O)c2cc(NS(=O)(=O)c3ccccc3)ccc2O[C@@H](C)CCCCO[C@H]1CN(C)C(=O)Nc1ccc2c(c1)OCO2	/	-0.4	1.4
COc1ccc(C#Cc2ccc([C@@H]3[C@H](CO)N4C(=O)CN(C(=O)c5cccnc5)C[C@@H]34)cc2)cc1	/	/	3.8
COc1ccc(CN(C)C[C@@H]2OCCCC[C@@H](C)Oc3ccc(NS(=O)(=O)c4ccc(F)cc4)cc3C(=O)N([C@H](C)CO)C[C@H]2C)cc1	/	-0.1	2.1
CCN1[C@@H]2c3ccc(-c4ccc(F)cc4)c(=O)n3C[C@@H]2[C@@H](CO)[C@@H]1C(=O)N(C)C	/	0.2	-4.1
CSc1ccccc1C(=O)C1CCCN(C(=O)c2csnn2)C1 (configuration not stated)	-5.8	43.2*	0.5
O=C(CN1CCOCC1)NCC[C@@H]1CC[C@H](NC(=O)Nc2ccc(Cl)cc2)[C@@H](CO)O1	/	0.4	-0.1
C[C@@H]1CN([C@@H](C)CO)C(=O)c2cc(NC(=O)Nc3ccccc3)ccc2O[C@H]1CN(C)Cc1ccc(Cl)c(Cl)c1	/	/	-1.3
COc1ccc(OC)c(Nc2cc(C)nc3ccc(C)cc23)c1	-11.5	0.1	11.5*
C/C=C/c1ccc([C@H]2[C@@H](CNC(C)C)N(C(=O)c3ccccn3)[C@H]2CO)cc1	/	/	1.9
Cc1ccc(S(=O)(=O)Nc2ccc3c(c2)CC(=O)N([C@@H](C)CO)C[C@H](C)[C@H](CN(C)C(=O)Nc2c(C)noc2C)O3)cc1	/	0.0	-1.0
CCN(CC)c1ccc(CC(=O)NC(C)Cc2ccccc2)cc1 (configuration not stated)	101.4*	/	/
CCNC(=O)[C@@H]1[C@@H](CO)[C@@H]2Cn3c(ccc(C4=CCCC4)c3=O)[C@H]1N2C(=O)C1CC1	/	0.0	0.0
COc1ccccc1C(=O)N/N=C/c1ccc2c(c1)OCO2	-5.6	0.5	-0.5
Cc1noc(C)c1S(=O)(=O)Nc1ccc2c(c1)C(=O)N([C@H](C)CO)C[C@H](C)[C@H](CN(C)Cc1ccc(C(=O)O)cc1)OCCCC[C@@H](C)O2	/	1.4*	0.1
C[C@H]1CCCCO[C@@H](CN(C)Cc2ccc(C(=O)O)cc2)[C@@H](C)CN([C@@H](C)CO)C(=O)c2cc(NS(=O)(=O)c3cn(C)cn3)ccc2O1	/	-0.2	0.8
CCCCNC(=O)COC(=O)c1ccc(C)c(NC(=O)c2ccco2)c1	-3.4	0.0	-0.5
CCc1cccc2c(C(=O)C(F)(F)F)cn(CC(=O)N3CCOCC3)c12	0.9	43.0*	0.9
CS(=O)(=O)N(C(=O)NC(=O)NC12CC3CC(CC(C3)C1)C2)C1CCCCC1	1.5	44.1*	-0.5
Cc1nc(-c2cccc(NC(=O)Cc3ccccc3)c2)cs1	-6.6	43.4*	4.4
CC(C)(C)C(=O)N1CCN(CCN2C(=O)c3cccc4cccc(c34)C2=O)CC1	9.8	0.0	0.0
COc1ccc(CCNC(=O)COc2cccc3c2OC(C)(C)C3)cc1OC	-1.1	-0.3	0.7
C/C(=N\NC(=O)COc1ccc(C(C)(C)C)cc1)c1ccc(N2CCOCC2)cc1	-1.0	44.0*	-0.6
CCS(=O)(=O)N[C@H]1CC[C@H](CC(=O)Nc2ccc(-c3ccccc3)cc2)O[C@H]1CO	/	0.4	0.4
CC1=NN(c2ccccc2)C(=O)/C1=C\c1cn(CCC#N)nc1-c1ccc(Cl)cc1	19.3	43.6*	0.9
COC(c1ccccc1)c1nnc(CCC(=O)NC2CCCCC2)o1 (configuration not stated)	5.9	0.8	1.0
SMILES	Vif imaging	FGF22 binding	CFTR F508del cor
Cc1ccc(S(=O)(=O)N(C)C[C@H]2OCCCC[C@H](C)Oc3ccc(NC(=O)c4ccccc4)cc3C(=O)N([C@H](C)CO)C[C@@H]2C)cc1	/	-0.1	0.3
C[C@H]1CN([C@@H](C)CO)C(=O)c2cc(NC(=O)Nc3cccc4ccccc34)ccc2O[C@@H]1CN(C)S(C)(=O)=O	/	-0.1	-0.7
COc1ccc(CCCc2n[nH]c(=S)n2C)cc1C	0.8	0.0	0.0
CC(C)NC(=O)N(C)C[C@H]1Oc2ncc(C#CCC3CCCC3)cc2C(=O)N([C@@H](C)CO)C[C@H]1C	/	-0.2	-1.0
COc1ccc(C2CC(c3ccc(Cl)cc3)=NN2c2ccc(S(N)(=O)=O)cc2)cc1 (configuration not stated)	24.2	/	3.5
O=C(c1ccccc1F)N1CCOCC1	3.3	0.2	0.8
CCOC(=O)[C@@H]1[C@H]2COc3ccccc3[C@H]2N2C(=O)N(c3ccc(C)cc3)C(=O)[C@]12C	0.2	0.0	0.0
CCCN1C[C@H](C)[C@H](OC)CN(C)C(=O)c2cc(NC(=O)c3cccc(F)c3)ccc2OC[C@@H]1C	/	0.2	-0.7
CC(C)(C)OC(=O)COc1cccc(C(=O)CCN2CCOCC2)c1	/	-0.5	-0.9
Cc1noc(NS(=O)(=O)c2ccc(N/C=C\C(=O)c3ccc(F)cc3)cc2)c1C	-1.0	1.3	/
CC=Cc1ccc2n(c1=O)C[C@H]1[C@H](CO)[C@@H](C(=O)NCCC)[C@@H]2N1CC1CC1 (mixture of isomers)	/	-0.1	1.6
C(=NN=C(NN=Cc1cccs1)NN=Cc1cccs1)c1cccs1	1.8	43.1*	-0.2
O=C(N[C@H]1CC[C@@H](CCn2cc(-c3cccnc3)nn2)O[C@@H]1CO)c1ccccc1F	/	0.0	-4.8
CCOC(=O)C1=C(C)NC(=S)NC1c1ccsc1 (configuration not stated)	1.9	43.1*	0.8
CCNC(=S)NNC(=O)CC(C)C	-0.8	0.1	9.5*
CCC(=O)Nc1ccc2c(c1)OC[C@@H](C)N(C(=O)c1cccnc1)C[C@H](C)[C@H](OC)CN(C)C2=O	/	-0.2	-0.9
C[C@@H]1CN([C@H](C)CO)S(=O)(=O)c2ccc(C#C[C@@H](C)O)cc2O[C@H]1CN(C)Cc1ccncc1	/	-0.1	-0.4
COCCNC(=O)C[C@@H]1CC[C@H]2[C@@H](COC[C@H](O)CN2Cc2cccc(-c3ccncc3)c2)O1	/	-0.6	-1.0
CNC(=O)C[C@@H]1CC[C@H]2[C@@H](COc3ccc(NC(=O)c4ccc(C(F)(F)F)cc4)cc3C(=O)N2C)O1	/	0.3	0.8
Cc1ccc(Oc2ccc(S(=O)(=O)NCC(C)(C)N3CCOCC3)cc2)cc1	-5.4	0.0	0.5
Cc1cc(C)nc(N(C#N)Cc2cccc(Cl)c2)n1	0.8	0.3	10.5*
CNC[C@@H]1Oc2c(N)cccc2C(=O)N([C@H](C)CO)C[C@@H]1C	/	0.1	-1.3
COc1ccccc1NC(=O)N1C[C@@H]2N[C@H](C1)C2c1ccc(-c2cccc(C(=O)N(C)C)c2)cc1 (some centres not stated)	/	/	0.8
O=C(Oc1c(Br)cc([N+](=O)[O-])cc1Br)c1cccnc1	-26.6	43.6*	-3.9
CCN(CC)C(=O)c1nc[nH]c1C(=O)O[C@@H](C)c1ccccc1	-1.0	0.2	2.5
SMILES	Vif imaging	FGF22 binding	CFTR F508del cor
COc1ccc(NC(=O)Nc2ccc3c(c2)C(=O)N(C)C[C@H](OC)[C@@H](C)CN[C@H](C)CO3)cc1	/	/	5.0
C[C@@H]1CCCCO[C@H](CN(C)C(=O)C2CCCCC2)[C@H](C)CN([C@H](C)CO)C(=O)c2cc(NS(=O)(=O)c3ccc(Cl)cc3)ccc2O1	/	-0.5	-1.0
COCC(=O)Nc1ccc2c(c1)[C@H]1C[C@@H](CC(=O)NCc3cc(F)ccc3F)O[C@H](CO)[C@H]1O2	/	-0.2	2.5
CC(=O)N(C)C[C@H]1Oc2ncc(-c3cccc(F)c3)cc2C(=O)N([C@@H](C)CO)C[C@@H]1C	/	-0.1	2.1
COc1cccc(C#Cc2ccc3c(c2)[C@H]2[C@H](CCN2C(=O)Cc2ccccc2)[C@H](CO)N3)c1	/	/	6.2
Cc1ccc2nc(NNC(=O)c3ccc4c(c3)OCCO4)sc2c1	1.8	-0.8	0.7
